# PubChem BioAssay (NCI)
# About 83,000 compounds went through this panel and 20% of them were active in at least one assay; those are over-represented in the sample as a whole.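 Assay: single dose, 48 h. Readout: percent growth (0 = no net growth; negative = cell death). Active: <10.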 A number with no mark means an inactive call. Calls of active or inactive are those of the source.
# Tests used:
# Experiment in all cases: NCI-60 one-dose screen, 48 h (100 = growth as untreated, 0 = no growth, -100 = all killed)
# Conditions in all cases: 10 µM unless noted
# T-47D breast = test system: T-47D breast
# BT-549 breast = test system: BT-549 breast
# MDA-MB-435 melanoma = test system: MDA-MB-435 melanoma
# SW-620 colon = test system: SW-620 colon
# MCF7 breast = test system: MCF7 breast
# HCC-2998 colon = test system: HCC-2998 colon
# KM12 colon = test system: KM12 colon
# HCT-116 colon = test system: HCT-116 colon
Structure (SMILES),growth (T-47D breast),growth (BT-549 breast),growth (MDA-MB-435 melanoma),growth (SW-620 colon),growth (MCF7 breast),growth (HCC-2998 colon),growth (KM12 colon),growth (HCT-116 colon)
COc1cc(C(=O)/C=C/c2c(C(F)(F)F)nc3ccccn23)cc(OC)c1OC,8.03% (active),10.4%,-10.2% (active),-29.6% (active),-44.7% (active),-97.2% (active),-82.7% (active),–
O=C(Oc1ccc[nH]c1=O)c1cc([N+](=O)[O-])cc([N+](=O)[O-])c1,109%,75.6%,121%,107%,96.2%,–,116%,103%
COc1ccc(-c2cc(-c3ccc(Nc4nc(Nc5ccccc5)nc(Nc5ccc(Cl)cc5)n4)cc3)nc(N)n2)cc1,35.5%,82.1%,66.6%,80%,22.6%,-7.72% (active),39.9%,38.1%
CC[C@]1(O)C[C@H]2CN(CCc3c([nH]c4ccccc34)[C@@](C(=O)OC)(c3cc4c(cc3OC)N(C=O)[C@H]3[C@@](O)(C(=O)OC)[C@H](OC(C)=O)[C@]5(CC)C=CCN6CC[C@]43[C@@H]65)C2)C1,54.8%,-24.2% (active),-43.7% (active),15.5%,2.44% (active),–,5.78% (active),-36.7% (active)
O=[N+]([O-])c1ccc(-c2cc3c(Nc4ccc(OCc5cccc(Cl)c5)c(Cl)c4)ncnc3s2)cc1,58.9%,86.2%,74.3%,48.7%,44.1%,102%,74%,–
COc1cc2c(O)n(CCCn3ccnc3)c3c4cnc5cccc(c(=O)c3c2cc1OC)c54,-6.91% (active),27.6%,51%,20.4%,10.8%,70.4%,61%,–
CN(C)c1ccc(/C=C/c2c(F)cccc2F)cc1,58.3%,94.7%,101%,104%,49.7%,95.1%,91.7%,–
N=c1ccn2c(n1)OC1C(O)C(CO)OC12 (stereo not drawn),61%,44.9%,46.8%,41.5%,14.9%,–,50.6%,18.3%
COC(=O)/C(=C\c1ccc(OC)cc1)C(=O)N1c2ccccc2Sc2ccccc21,48.4%,-45.7% (active),-57.8% (active),33.6%,26.8%,86.8%,36.1%,–
COc1cc2nc(Nc3ccc(F)cc3)nc(N)c2cc1OC,83.2%,93.9%,96.2%,103%,82.9%,113%,94.7%,–
O[C@H]1CO[C@H]2[C@@H]1OC[C@@H]2Oc1ccc(Nc2ccnc(Nc3ccc(O[C@H]4CO[C@H]5[C@@H]4OC[C@@H]5O)c(Cl)c3)n2)cc1Cl,2.36% (active),22.1%,22.7%,19.5%,14.6%,17.1%,6.62% (active),–
OC(COc1cccc2ccccc12)CN1CCN(c2ccccc2)CC1 (stereo not drawn),86.2%,95.3%,88.2%,102%,96.4%,–,95.3%,86.9%
COc1cc(NC(=O)c2cc(O)c(CC=C(C)C)c(O)c2)cc2c1O[C@]1(C)CC[C@@H](O)C(C)(C)[C@H]1C2,7.15% (active),8.48% (active),24.2%,14.7%,10.5%,48.7%,31.1%,–
COc1ccc(-c2cn(-c3cccc(C(=O)/C=C/c4cc(OC)c(OC)c(OC)c4)c3)c(=O)[nH]2)cc1,-9.54% (active),139%,-9.22% (active),-50.7% (active),-34.5% (active),–,-62.6% (active),-91.9% (active)
C[C@@H]1C(=O)N(C[C@H](Cc2ccccc2)N(Cc2ccccc2)Cc2ccccc2)[C@]1(Cc1ccccc1)C(=O)OC(C)(C)C,47.4%,85.7%,76.5%,63.7%,50.6%,84.5%,62.4%,–
CC1(C)CC(=O)c2c(ccc(C(=O)C[C@H](N)CO)c2N)O1,53.8%,25%,52.3%,7.48% (active),13.3%,9.33% (active),16%,–

Structure (SMILES),growth (T-47D breast),growth (BT-549 breast),growth (MDA-MB-435 melanoma),growth (SW-620 colon),growth (MCF7 breast),growth (HCC-2998 colon),growth (KM12 colon),growth (HCT-116 colon)
Cn1ncc2c(Nc3ccc(Br)cc3)nc(Nc3ccc(Br)cc3)nc21,29.1%,62.5%,33.5%,52.7%,3.89% (active),–,37.1%,37%
COc1cccc(-c2cnco2)c1OCc1c(C)c(COc2c(OC)cccc2-c2cnco2)c(C)c(COc2c(OC)cccc2-c2cnco2)c1C,33.5%,39.2%,54.9%,75%,65.5%,99.3%,–,–
CC(C)c1ccc(NC(=O)Cc2ccc(Nc3ncnc4cc(-c5cnn(CCN(C)C)c5)ccc34)cc2)cc1,-37.1% [30 µM] (active),-15.3% [30 µM] (active),-85.4% [30 µM] (active),-82.6% [30 µM] (active),-49.1% [30 µM] (active),-79.6% [30 µM] (active),-86.4% [30 µM] (active),-19.7% [30 µM] (active)
O=[N+]([O-])c1ccc(-c2cc3c(Nc4ccc(Cl)c(C(F)(F)F)c4)ncnc3s2)cc1,-6.08% (active),8.01% (active),5.4% (active),16.8%,3.55% (active),19.2%,10.9%,6.29% (active)
N#Cc1c(NC(=O)c2cccc(C(F)(F)F)c2)sc2c1CCC(=O)C2,-21.6% (active),-77.1% (active),-74.6% (active),-66.2% (active),7.82% (active),27.2%,-21.3% (active),–
C/C(=N\NC(N)=S)c1nc2ccc(Cl)cc2[nH]1,40.5%,74.9%,54.6%,41.4%,8.53% (active),55.8%,32.1%,–
O=C(NC(=S)Nc1ccc(-c2nc3ccccc3[nH]2)cc1)c1ccc2ccccc2c1,18.5%,4.76% (active),22.6%,34.2%,36.4%,66.2%,31.3%,–
OCCCCc1nccc2c1[nH]c1ccccc12,110%,57.5%,85.7%,108%,89%,–,110%,101%
Fc1ccc(Nc2ccc3cc(OCCCN4CCOCC4)ccc3n2)cc1F,43.5%,68.6%,59.9%,–,55.7%,20%,21.3%,47.7%
N#Cc1c(NC(=O)c2ccccc2I)sc2c1CCCC2,61.4%,52.2%,-4.69% (active),21%,–,71.6%,34.2%,26.4%
NS(=O)(=O)Oc1ccc(-c2sc3cc(O)ccc3c2C(=O)c2ccc(OCCN3CCCCC3)cc2)cc1,86.6%,84.6%,-28% (active),51.7%,–,59.5%,65.3%,43.5%
COc1ccc(Cn2cnc3cc(C(=O)Nc4cccc5ccccc45)ccc32)c(OC)c1,59.8% [30 µM],30.8% [30 µM],-44.5% [30 µM] (active),22.7% [30 µM],–,6.79% [30 µM] (active),–,10.3% [30 µM]
COc1cc(/C=C/C(=O)c2ccc(Nc3nc(Nc4ccccc4)nc(Nc4ccc(Cl)cc4)n3)cc2)cc(OC)c1OC,28.3%,50.9%,58.8%,56.2%,–,–,46.9%,0.251% (active)
O=C(O)CC1Sc2ccccc2NC1=O (stereo not drawn),111%,118%,104%,103%,–,106%,104%,100%
CC(C)(C)c1ccc(C(=O)Nc2sc3c(c2C(N)=O)CCC(=O)C3)cc1,-13.7% (active),-10.3% (active),-45.2% (active),-36.7% (active),–,17.1%,-55.6% (active),-30.5% (active)
CCCCCCNCc1cc(C(C)(C)C)cc(CNCCCCCC)c1O,-41.6% (active),-81% (active),-82.8% (active),-69.6% (active),–,-85.2% (active),-83% (active),–
